According to PubChem BioAssay AID434985 (The Scripps Research Institute Molecular Screening Center, 2010):
This is one part of the list. Activity calls are given as the source filed them.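 The calls were made as follows: active = mean percent activation over triplicates above a cutoff set from solvent-only control plates; inactive = the rest.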

Target: Oxytocin receptor (Homo sapiens) (UniProt P30559)
Experiment: enhancers of OXTR calcium response, retest – fluorescence, CHO-OTR cells, triplicate, confirmation (AID 434985);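 also: compounds tested in the presence of an EC15 dose of oxytocin; 0% = EC15 oxytocin with DMSO and 100% = EC100 oxytocin with DMSO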
Conditions: Fluo-8 calcium fluorescence, potentiation, at 3 µM, hits give high values, scaled from low-dose to maximal oxytocin

Oxytocin receptor (Homo sapiens), sequence (P30559 whole entry, looked up): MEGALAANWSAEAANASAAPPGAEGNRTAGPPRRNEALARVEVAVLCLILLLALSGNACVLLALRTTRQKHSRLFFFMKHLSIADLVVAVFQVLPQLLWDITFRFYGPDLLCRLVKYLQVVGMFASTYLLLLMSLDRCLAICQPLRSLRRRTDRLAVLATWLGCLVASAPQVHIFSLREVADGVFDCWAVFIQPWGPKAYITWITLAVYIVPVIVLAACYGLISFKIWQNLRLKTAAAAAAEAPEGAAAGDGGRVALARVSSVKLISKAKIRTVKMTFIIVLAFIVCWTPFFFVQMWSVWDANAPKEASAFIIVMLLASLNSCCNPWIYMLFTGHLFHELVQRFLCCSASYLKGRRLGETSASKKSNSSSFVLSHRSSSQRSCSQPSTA

activation, inactive:
COc1cc2c(cc1OC)C(c1ccc(C)o1)CC(=O)N2 (configuration not stated) -4.74%, CCCCNc1c(-c2ccc(OC)c(Sc3ccc(OC)cc3)c2)nc2ccc(Cl)cn12 -4.15%, CCCCn1c(N)c(N2CCOCC2)c(=O)n(CC(=O)NCCc2ccccc2)c1=O -3.12%, CNc1nnc(-c2ccco2)s1 -4.03%, COCCn1c(CN(Cc2ccccc2)Cc2ccccc2)nc2c1c(=O)n(C)c(=O)n2C -1.46%, Cc1ccc(OCC(O)CN2CCN(CC(O)COc3ccc(C)cc3Cl)CC2)c(Cl)c1 (configuration not stated) -3.49%, Cc1cc(C)cc(NC(=O)CSc2ccccc2)c1 -0.71%
